{"source": "the supplement of paper PMC8728848", "binders": {"B1": {"name": "LF82 (Escherichia coli) (protein)", "chain": "ADWGPCRTASGDPFIFVTSFTKNIQNPTDNVTGQTYPDFYQWALGDKYSGVCECPSPNPTEARPTLYKTESTLAAGHNSTYFKITNNLEVSTRVYIANVGNVQVPFINKSNSQPGRECDQPTFGWTTGSKGQLSLYIAKPFVGEQNIPQTIIVSVFGTKKENVYSSVPISQVLLSGKVTVTQGCELAAGTSLDIDFGEYQAHDFKGRTGQPPQNVQKIQKELTFNCTNISDGVHIYLSLEGTPNAAYPSAISLGNADVGAVIEDGKGNILKPNDSNSLLEMNPGSLYEYVKRKVTTTITAYPVSTTGKLPAAGDYSGVATMHVELDGGGGGGGGGGATTDLGAKGTLKFSLKISQGHHHHHH"}}, "experiment_in_all_cases": "glycan array binding signal (z-score within array); higher = stronger binding", "conditions_in_all_cases": "glycan notation: IUPAC condensed, linker removed", "key": {"[1]": {"molecular_target": "GlcNAc(b1-3)Gal(b1-4)GlcNAc(b1-2)Man(a1-3)[GlcNAc(b1-3)Gal(b1-4)GlcNAc(b1-2)Man(a1-6)]Man(b1-4)GlcNAc(b1-4)GlcNAc", "method_in_brief": "(§1)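 The binding signal is a Z-score computed within each array and averaged over linkers. Arrays of the same protein sequence at different concentrations or buffers were also averaged together. Data originate from 3228 arrays in the Consortium for Functional Glycomics database, kept only where the protein sequence was available.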"}, "[2]": {"molecular_target": "GlcNAc(b1-3)Gal(b1-4)GlcNAc(b1-3)Gal(b1-4)GlcNAc(b1-2)Man(a1-3)[GlcNAc(b1-3)Gal(b1-4)GlcNAc(b1-3)Gal(b1-4)GlcNAc(b1-2)Man(a1-6)]Man(b1-4)GlcNAc(b1-4)GlcNAc", "method_in_brief": "as §1"}, "[3]": {"molecular_target": "GlcNAc(b1-3)Gal(b1-4)GlcNAc(b1-6)[Gal(b1-3)]GalNAc", "method_in_brief": "as §1"}, "[4]": {"molecular_target": "GlcNAc(b1-3)Gal(b1-4)GlcNAc(b1-6)[GlcNAc(b1-3)Gal(b1-3)]GalNAc", "method_in_brief": "as §1"}, "[5]": {"molecular_target": "GlcNAc(b1-3)Man", "method_in_brief": "as §1"}, "[6]": {"molecular_target": "GlcNAc(b1-4)GlcNAc(b1-4)GlcNAc(b1-4)GlcNAc(b1-4)GlcNAc(b1-4)GlcNAc", "method_in_brief": "as §1"}, "[7]": {"molecular_target": "GlcNAc6S(b1-3)Gal(b1-4)GlcNAc", "method_in_brief": "as §1"}, "[8]": {"molecular_target": "Man(a1-2)Man(a1-6)[Man(a1-3)]Man(a1-6)[Man(a1-2)Man(a1-2)Man(a1-3)]Man(b1-4)GlcNAc(b1-4)GlcNAc", "method_in_brief": "as §1"}, "[9]": {"molecular_target": "Man(b1-4)GlcNAc", "method_in_brief": "as §1"}, "[10]": {"molecular_target": "Neu5Ac(a2-3)Gal", "method_in_brief": "as §1"}, "[11]": {"molecular_target": "Neu5Ac(a2-3)Gal(b1-3)GalNAc6S", "method_in_brief": "as §1"}, "[12]": {"molecular_target": "Neu5Ac(a2-3)Gal(b1-3)GlcNAc(b1-2)[Neu5Ac(a2-3)Gal(b1-3)GlcNAc(b1-4)]Man(a1-6)[Neu5Ac(a2-3)Gal(b1-3)GlcNAc(b1-2)Man(a1-3)]Man(b1-4)GlcNAc(b1-4)GlcNAc", "method_in_brief": "as §1"}, "[13]": {"molecular_target": "Neu5Ac(a2-3)Gal(b1-3)GlcNAc(b1-3)Gal(b1-3)GlcNAc", "method_in_brief": "as §1"}, "[14]": {"molecular_target": "Neu5Ac(a2-3)Gal(b1-3)GlcNAc(b1-6)GalNAc", "method_in_brief": "as §1"}, "[15]": {"molecular_target": "Neu5Ac(a2-3)Gal(b1-3)[Fuc(a1-4)]GlcNAc(b1-3)Gal(b1-4)[Fuc(a1-3)]GlcNAc", "method_in_brief": "as §1"}, "[16]": {"molecular_target": "Neu5Ac(a2-3)Gal(b1-4)Glc", "method_in_brief": "as §1"}, "[17]": {"molecular_target": "Neu5Ac(a2-3)Gal(b1-4)GlcNAc(b1-2)[Neu5Ac(a2-3)Gal(b1-4)GlcNAc(b1-4)]Man(a1-3)[GlcNAc(b1-4)][Neu5Ac(a2-3)Gal(b1-4)GlcNAc(b1-4)Man(a1-6)]Man(b1-4)GlcNAc(b1-4)GlcNAc", "method_in_brief": "as §1"}, "[18]": {"molecular_target": "Neu5Ac(a2-3)Gal(b1-4)GlcNAc(b1-6)[Neu5Ac(a2-3)Gal(b1-3)]GalNAc", "method_in_brief": "as §1"}, "[19]": {"molecular_target": "Neu5Ac(a2-3)Gal(b1-4)[Fuc(a1-3)]GlcNAc(b1-3)Gal(b1-4)GlcNAc", "method_in_brief": "as §1"}, "[20]": {"molecular_target": "Neu5Ac(a2-3)Gal(b1-4)[Fuc(a1-3)]GlcNAc(b1-3)Gal(b1-4)[Fuc(a1-3)]GlcNAc(b1-3)Gal(b1-4)[Fuc(a1-3)]GlcNAc", "method_in_brief": "as §1"}, "[21]": {"molecular_target": "Neu5Ac(a2-3)Gal(b1-4)[Fuc(a1-3)]GlcNAc(b1-3)GalNAc", "method_in_brief": "as §1"}, "[22]": {"molecular_target": "Neu5Ac(a2-6)Gal(b1-3)GlcNAc(b1-3)[Gal(b1-4)GlcNAc(b1-6)]Gal(b1-4)Glc", "method_in_brief": "as §1"}, "[23]": {"molecular_target": "Neu5Ac(a2-6)Gal(b1-4)GlcNAc(b1-2)Man(a1-6)[Gal(b1-4)GlcNAc(b1-2)Man(a1-3)]Man(b1-4)GlcNAc(b1-4)GlcNAc", "method_in_brief": "as §1"}, "[24]": {"molecular_target": "Neu5Ac(a2-6)Gal(b1-4)GlcNAc(b1-3)Gal(b1-4)GlcNAc(b1-3)Gal(b1-4)GlcNAc", "method_in_brief": "as §1"}, "[25]": {"molecular_target": "Neu5Ac(a2-6)Gal(b1-4)GlcNAc(b1-3)Gal(b1-4)[Fuc(a1-3)]GlcNAc(b1-3)Gal(b1-4)[Fuc(a1-3)]GlcNAc", "method_in_brief": "as §1"}, "[26]": {"molecular_target": "Neu5Ac(a2-8)Neu5Ac(a2-8)Neu5Ac(a2-3)[GalNAc(b1-4)]Gal(b1-4)Glc", "method_in_brief": "as §1"}, "[27]": {"molecular_target": "Neu5Ac(a2-8)Neu5Ac(a2-8)Neu5Ac(a2-8)Neu5Ac(a2-3)[GalNAc(b1-4)]Gal(b1-4)Glc", "method_in_brief": "as §1"}, "[28]": {"molecular_target": "Neu5Ac(a2-8)Neu5Gc(a2-3)Gal(b1-4)GlcNAc", "method_in_brief": "as §1"}, "[29]": {"molecular_target": "Neu5Gc(a2-3)Gal(b1-3)GlcNAc", "method_in_brief": "as §1"}}, "note": "The full list was thinned out, with the strongest signals kept by preference."}
{"binder": "B1", "values": [{"measurement": "glycan array binding signal (z-score)", "setting": "[1]", "result": -0.713}, {"measurement": "glycan array binding signal (z-score)", "setting": "[2]", "result": 1.79}, {"measurement": "glycan array binding signal (z-score)", "setting": "[3]", "result": -0.509}, {"measurement": "glycan array binding signal (z-score)", "setting": "[4]", "result": 0.416}, {"measurement": "glycan array binding signal (z-score)", "setting": "[5]", "result": 0.644}, {"measurement": "glycan array binding signal (z-score)", "setting": "[6]", "result": -1.17}, {"measurement": "glycan array binding signal (z-score)", "setting": "[7]", "result": -0.173}, {"measurement": "glycan array binding signal (z-score)", "setting": "[8]", "result": 0.244}, {"measurement": "glycan array binding signal (z-score)", "setting": "[9]", "result": 0.456}, {"measurement": "glycan array binding signal (z-score)", "setting": "[10]", "result": 0.191}, {"measurement": "glycan array binding signal (z-score)", "setting": "[11]", "result": 0.435}, {"measurement": "glycan array binding signal (z-score)", "setting": "[12]", "result": 4.88}, {"measurement": "glycan array binding signal (z-score)", "setting": "[13]", "result": -0.469}, {"measurement": "glycan array binding signal (z-score)", "setting": "[14]", "result": -0.373}, {"measurement": "glycan array binding signal (z-score)", "setting": "[15]", "result": -0.501}, {"measurement": "glycan array binding signal (z-score)", "setting": "[16]", "result": 0.503}, {"measurement": "glycan array binding signal (z-score)", "setting": "[17]", "result": 2.08}, {"measurement": "glycan array binding signal (z-score)", "setting": "[18]", "result": -0.112}, {"measurement": "glycan array binding signal (z-score)", "setting": "[19]", "result": 0.281}, {"measurement": "glycan array binding signal (z-score)", "setting": "[20]", "result": 0.12}, {"measurement": "glycan array binding signal (z-score)", "setting": "[21]", "result": 0.56}, {"measurement": "glycan array binding signal (z-score)", "setting": "[22]", "result": 2.17}, {"measurement": "glycan array binding signal (z-score)", "setting": "[23]", "result": 0.283}, {"measurement": "glycan array binding signal (z-score)", "setting": "[24]", "result": 0.668}, {"measurement": "glycan array binding signal (z-score)", "setting": "[25]", "result": 0.159}, {"measurement": "glycan array binding signal (z-score)", "setting": "[26]", "result": -0.553}, {"measurement": "glycan array binding signal (z-score)", "setting": "[27]", "result": 2.59}, {"measurement": "glycan array binding signal (z-score)", "setting": "[28]", "result": -0.211}, {"measurement": "glycan array binding signal (z-score)", "setting": "[29]", "result": 3.85}]}
